The other results are listed elsewhere or left out. A number with no mark means an inactive call. Calls of active or inactive are those of the source.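 How the source made its calls: active means mean activation over triplicate runs exceeds the adjusted cutoff derived for the parent primary screen (cut at about 19% in these data); inactive means the rest.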

A short description of the experiment: FP signal interference without PKA proteins, confirmation, artefact control for PKA-R1A activator project, biochemical, fluorescence polarization, triplicate (AID 504799).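 Further: no PKA protein present so any polarization rise reflects compound interference; 0% = tracer peptide mix alone and 100% = mix with added PKA catalytic subunit; higher means stronger polarization artifact and likely false positive in parent screen.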 As to conditions: Cy5-IP20 peptide alone, fluorescence polarization artifact counterscreen; at 11.4 µM; active compounds read high. For orientation: Polarisation of emitted light reports the rotation of a fluorescent probe.
Consider `COc1ccccc1N1CC(C(=O)Nc2nnc(SCC(=O)NC(C)C)s2)CC1=O` (stereo not given), for which the activation is -0.21%.

As for `N#Cc1ccccc1CN1C(=O)S/C(=C/c2cccn2-c2cccc(C(=O)O)c2)C1=O`, the activation was 19.3% (active).

Take `CCCC(=O)Nc1ncnc2c1ncn2[C@@H]1O[C@@H]2OP(=O)(O)OC[C@H]2[C@H]1OC(=O)CCC`: the activation was 0.15%.

As for `CN(C(=O)CSc1nnc(Nc2ccccc2)s1)C1CCS(=O)(=O)C1` (stereo not given), the activation was 0.22%.

On to `COc1ccc(CNc2nnnn2C)cc1`, for which the activation is 3.5%.

As to `O=C(Nc1ccc2c(c1)[C@@H]1C[C@@H](CC(=O)N3CCCCC3)O[C@@H](CO)[C@@H]1O2)NC1CCCCC1`, the activation was 3.18%.

With `CCOc1cc(C(=O)Nc2c(C)ccc3nsnc23)cc(OCC)c1OCC`, the activation is 3.5%.

`COc1ccc(NC(=O)c2ccc(C#CC(C)(C)O)cc2)cc1`: the activation is -2.01%.

Turning to `CCC(Oc1ccccc1C)C(=O)Nc1ccc(S(=O)(=O)Nc2cc(C)on2)cc1` (stereo not given), the activation was 2.96%.

Regarding `Cc1ccc2nc3c(cc(C(=O)NCCc4ccccc4)c(=N)n3CC3CCCO3)c(=O)n2c1` (stereo not given), the activation is 4%.
